Source: PubChem BioAssay (National Center for Advancing Translational Sciences (NCATS))
Lamin A splicing – changes lamin A minigene splicing in HeLa cells | Potency, µM (titrated, usually from 46.1 µM), for the others: at the highest dose ratio change, negative = inhibition, most hits filed as inhibitors | AID 1487 | actives 0.01% (n = 200,000) | HeLa LMNA splicing GFP/RFP minigene ratio, 48 h; active means well fitted inhibition curve with a large enough effect in the signal ratio, with a control signal flat, not every such curve was filed as active; inconclusive means small, poorly fitted or top-dose-only effect, or effect the other way, or a change in a side signal; the % refers to the signal ratio; further: potency means the concentration at half of the fitted maximal effect
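Read-out is the ratio of GFP to DsRed2 object intensity, acquired by 488 nm laser-scanning cytometry on HeLa lamin A-EGFP minigene reporter cells. Compound incubation 48 hrs at 37 °C in Opti-MEM with 2% FBS; DMSO 0.5% final.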
IMPase cell inh – IMPase inhibition in cells | P97697 | CHO-M1 cells, IP1 accumulation, HTRF TR-FRET ratio | inhibition (IP1 accumulation), % at 46.1 µM | 120,000 tested, under 10 active; active means well fitted curve in the direction sought with a large enough effect in the signal ratio, not every such curve was filed as active; inconclusive means small, poorly fitted or top-dose-only effect, or a change in a side signal; inactive means no such curve, though single readings can be large or run the other way; the % refers to the signal ratio;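 further: cells stimulated with carbachol in lithium chloride buffer; plate controls were DMSO basal wells for no effect and reference inhibitor wells for full effect; higher means more IMPase inhibition seen as more IP1 and lower FRET ratio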
Target sequence (P97697 whole entry, looked up): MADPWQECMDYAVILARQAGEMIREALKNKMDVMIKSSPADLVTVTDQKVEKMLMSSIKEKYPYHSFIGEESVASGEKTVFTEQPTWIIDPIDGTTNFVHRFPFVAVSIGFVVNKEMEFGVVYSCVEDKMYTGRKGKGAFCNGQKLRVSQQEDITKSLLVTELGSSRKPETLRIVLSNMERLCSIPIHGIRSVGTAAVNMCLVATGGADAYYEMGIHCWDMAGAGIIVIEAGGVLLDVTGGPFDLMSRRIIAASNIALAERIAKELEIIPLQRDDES
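CHO-M1 cells (CHO stably expressing M1 receptor), compound up to 46 uM final, stimulated with carbachol (50 uM as added) in buffer with 50mM LiCl, pH 7.4, 30 min at 37C. Cytosolic IP1 read by TR-FRET; AC50 from Hill fits.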
HPGD block – inhibitors of human 15-hydroxyprostaglandin dehydrogenase (HPGD) | P15428 | purified HPGD, NADH fluorescence kinetic, PGE2 substrate | Potency, µM, inactives show top-dose activity change, negative = inhibition, hits mostly inhibitors | actives 4.3% (n = 150,000) | AID 894; further: potency means the concentration at half of the fitted maximal effect
Target sequence (P15428 whole entry, looked up): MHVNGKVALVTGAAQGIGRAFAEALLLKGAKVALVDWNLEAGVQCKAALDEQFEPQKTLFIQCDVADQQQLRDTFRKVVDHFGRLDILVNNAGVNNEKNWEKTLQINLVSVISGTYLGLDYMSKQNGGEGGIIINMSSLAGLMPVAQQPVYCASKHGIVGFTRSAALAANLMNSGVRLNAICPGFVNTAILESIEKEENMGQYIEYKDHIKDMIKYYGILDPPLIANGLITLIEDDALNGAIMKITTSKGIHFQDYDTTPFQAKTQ
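20 nM HPGD preincubated 15 min at room temperature with compound in 50 mM Tris-HCl pH 8, 0.01% Tween 20. Started with 1 mM NAD+ and 30 uM prostaglandin E2; NADH fluorescence (360/450 nm) read 5 times over 30-s intervals, last minus first.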
PNC assembly inh – inhibitors of perinucleolar compartment assembly | PC3M PTB-GFP, PNC prevalence imaging, 16 h; stronger effect = lower value | activity change (PNC), negative = inhibition, % at 10 µM | actives 3.1% (n = 140,000);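 active means readout at or below -70, meaning at least 70% loss of cells showing the perinucleolar compartment, a nuclear body marking cancer cells; inconclusive means readout between -30 and a set limit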;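 further: plate controls were DMSO wells for no effect and camptothecin positive control wells for full effect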
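Compounds are pinned in duplicate onto adhered PC3M cells stably expressing GFP-tagged PTB and incubated 16 h at 37 C. Cells are then fixed, nuclei stained with Hoechst, and PNC-positive cells counted.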
ALDH1A1 block – blocks purified human ALDH1A1 activity; actives 7.3% (n = 220,000); P00352; Potency, µM (doses to about 75.3 µM), inactives show at the top dose activity, negative = inhibition, hits mostly inhibitors; Purified ALDH1A1, NADH fluorescence, propionaldehyde substrate;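 further: potency means the concentration at half of the fitted maximal effect; plate controls were no enzyme wells and a reference inhibitor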
Luc counter – blocks Kinase-Glo luciferase, a counter-screen artifact; AID 1379; Kinase-Glo luciferase, ATP luminescence, 8 min; Q27757; Potency, µM (series often up to 38.3 µM), without a hit: at the top dose activity change, negative = inhibition, usual class: inhibitors; actives 0.28% (n = 200,000); active means well fitted inhibition curve with a large enough effect; inconclusive means small, poorly fitted or top-dose-only effect; further: potency means the concentration at half of the fitted maximal effect; nearly all actives have a fitted effect of over 60% in size
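Compound is pinned into ATP-containing buffer (10 uM ATP, imidazole pH 7.2, 7 mM MgCl2). Kinase-Glo luciferase reagent is then added. Light output is recorded following an 8-min room-temperature incubation.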
* hit, by the source's call; ? = inconclusive; / = no result shown; [ ] = dose if it differs, or a comment. A selection: hits, their analogues and other compounds. The true share with any hit is near 10%. Unless noted, the call rests on the fitted dose curve; in most records, active means well fitted inhibition curve with a large enough effect (not every such curve was filed as active); inconclusive means small, poorly fitted or top-dose-only effect, or another doubt; inactive means no such curve, though single readings can be large or run the other way. Unless noted, on the % scale 0 is the no-effect control and ±100 the full control effect.

SMILES	Lamin A splicing	IMPase cell inh	HPGD block	PNC assembly inh	ALDH1A1 block	Luc counter
CC(=NCCN1CCNCC1)C1=C(O)CC(C)(C)CC1=O	?	?	/	?	25µM*	/
O=C(COc1cccc(NC(=O)c2cccs2)c1)c1ccc(F)cc1	?	/	16µM*	32	0%	0%
N#Cc1cc2cc3c(cc2nc1SCC(=O)OC1CCCCC1)OCO3	-1%	-5	?	?	?	-4%
CN1CCN(C(CNS(=O)(=O)c2ccc(F)cc2)c2cccnc2)CC1 (stereo not given)	-5%	-12	-10%	-100*	-1%	-1%
CCc1ccc(N2CC(C(=O)OC)CC2=O)cc1 (stereo not given)	9%[46 µM]	/	/	/	-10%	-2%
Cc1ccc(NC(=O)c2cc(C)n(-c3cccc(C)c3)c2C)cc1	?	/	25µM*	?	?	0%
Cc1ccccc1-c1noc(-c2ccccc2C(=O)NCc2ccco2)n1	/	/	/	/	14µM*	/
Cc1cccc(N(CC(=O)NC2CCCCC2)C(=O)Cn2nnc(-c3ccc(C)o3)n2)c1	/	/	/	/	-6%	-1%
O=C(OCc1ccco1)c1ccc(S(=O)(=O)N2CCCCC2)cc1	-6%	5	-16%	21	28µM*	2%
Cc1ccc(NC(=O)/C(C#N)=C/c2cc(C)n(-c3ccc(Br)cc3)c2C)cc1C	/	-10	/	/	/	/
Cc1cc2ccccn2c1C(=O)c1cc([N+](=O)[O-])cc([N+](=O)[O-])c1	-7%[46 µM]	/	/	/	?	0%
CCn1cc(C(=O)NCC2CCCO2)c(=O)c2cc(S(=O)(=O)N3CCC(C)CC3)ccc21 (stereo not given)	-3%	10	-6%	?	-2%	1%
Fc1ccc(COc2ccccc2C(=S)N2CCCC2)cc1	?	/	8.9µM*	-11	7.9µM*	2%
CCOc1ccc(/C=C/C(=O)Nc2ccc(OC)cc2[N+](=O)[O-])cc1	10%	1	-12%	80	5%	-1%
CCC(=O)N1c2ccccc2CC1C(=O)NCCCN1CCN(c2cccc(Cl)c2)CC1 (stereo not given)	-12%[46 µM]	/	/	/	/	/
C=CCSc1nnc(NC(=O)c2ccc(S(=O)(=O)NCC3CCCO3)cc2)s1 (stereo not given)	?	-2	18µM*	-11	?	5%
CC(C(=O)Nc1ccccc1-c1ccccc1)N1CCN(S(=O)(=O)c2ccccc2)CC1 (stereo not given)	5%	16	-10%	?	?	3%
C[C@@]12CCC[C@H]1C1CC[C@H]3C[C@H](O)CC[C@]3(C)C1CC2 (stereo not given in full)	/	/	/	/	3%	/
CCOC(=O)c1ccc(NC(=O)CSc2ccc3ccccc3n2)cc1	-11%[46 µM]	/	/	/	/	/
c1ccc2c(c1)CCC[C@H]2C1=NCCN1	/	0	/	/	/	/
Cc1ccc(-n2nc(C)c3nc(CCC(=O)Nc4cccc(F)c4)c(=O)n(C)c32)cc1	-10%[46 µM]	/	/	/	/	/
CCCc1cc(=O)[nH]c(SCc2cccc(C)c2)n1	9%	8	14µM*	34	?	-3%
NC1=CC(=O)c2cccc3cccc1c23	15%	?	-14%	104	1µM*	-6%
O=C(/C=C/c1ccccc1)NCCC1=CCCCC1	?	1	28µM*	58	-1%	0%
Cc1cc(O)c(C(C)C)cc1N=C1CSC(=O)N1	-2%	-20	32µM*	25	13µM*	-5%
SMILES	Lamin A splicing	IMPase cell inh	HPGD block	PNC assembly inh	ALDH1A1 block	Luc counter
O=C1C2C3C=CC(C3)C2C(=O)N1CCCCCCN1C(=O)C2C3C=CC(C3)C2C1=O (stereo not given)	/	/	/	/	8%	11µM*
CCCn1c(C)nc2c(NCCCCN(C)C)nc(C)nc21	/	/	-5%	/	4%	-4%
CCOc1cc(OCC)cc(C(=O)Nc2cccc(C(C)=O)c2)c1	5%	/	-9%	-2	-9%	4%
CCOC(=O)N1CCN(C(=O)C2CCN(CC3CCCCC3)CC2)CC1	0%	/	1%	-114*	4%	-2%
Cc1ccc(S(=O)(=O)N/N=C2/CCCCC2C2CCCCC2)cc1[N+](=O)[O-] (stereo not given)	-2%	/	-10%	-26	35µM*	1%
COc1ccc(S(=O)(=O)NCCc2sc(-c3ccccc3)nc2C)cc1F	-5%[46 µM]	/	/	/	/	/
CCn1c(/C=C2\C(=O)N(C)c3ccccc32)nc2ccccc2c1=O	?	9	2%	?	?	1%
C=CCn1c(SCC(=O)c2cccs2)nc2sc(CC)cc2c1=O	?	22	-16%	-6	3.5µM*	0%
O=C(c1cccc(F)c1)N1CCC[C@@]2(CCN(C(c3ccccc3)c3ccccc3)C2)C1	/	/	-28%	/	8.9µM*	-5%
Cc1cc(C)c(C#N)c(SCC(=O)C(C)(C)C)n1	30%	6	32µM*	55	?	1%
O=C1CSC(c2cn(-c3ccccc3)nc2-c2cc3ccccc3o2)N1Cc1ccccc1 (stereo not given)	1%	13	?	0	?	1%
CCOc1ccc(C(C)=O)cc1CSc1nnc(-c2cccs2)n1CC1CCCO1 (stereo not given)	2%	9	-10%	-9	8.9µM*	-2%
COC(=O)[C@@]1(Cc2ccc(OC)cc2)[C@H]2c3cc(C(=O)N(C)C)n(CCc4c[nH]c5ccc(O)cc45)c3C[C@H]2CN1C(=O)c1ccccc1	/	/	-5%	/	-10%	-1%
Cc1ccc(C(=O)Nc2ncc3c(Cl)cccc3n2)cc1	0%	2	-4%	?	-7%	11µM*
CCOc1ccc(CC(=O)C2C(=O)CC(C)(C)CC2=O)cc1OCC	0%	0	-16%	5	7.9µM*	0%
Cc1ccc(S(=O)(=O)NC(CC(=O)NC2CCCC2)c2ccco2)cc1 (stereo not given)	-5%	-10[1.84 µM]	-7%	2	14µM*	1%
CCN1CCN(c2nc3sc4c(c3c(=O)n2-c2ccc(OC)cc2)CCCCC4)CC1	-14%	6	-14%	38	10µM*	0%
O=C1OCC(c2ccccc2)=C1c1ccc(S(=O)(=O)N2CCOCC2)s1	9%	2	?	23	20µM*	-10%
Cc1ccc(C)c(S(=O)(=O)Nc2nc3ccc(S(N)(=O)=O)cc3s2)c1	/	/	/	/	6%	/
Cc1ccc2c(c1)c(=O)c(C(=O)c1ccncc1)cn2CC(=O)Nc1ccc(C(C)C)cc1	16%[46 µM]	/	/	/	/	/
O=C(NCc1ccc(Cl)cc1)c1ccccc1Oc1ccccc1	7%	2	10µM*	-22	?	-3%
Brc1cccc(-c2cnc3n2CCCCC3)c1	?	12	?	7	-6%	-3%
CCOC(=O)C1=C(C)NC(c2ccccc2)=C(C(=O)OCc2ccc([N+](=O)[O-])cc2)[C@@H]1C#Cc1ccccc1	/	-10	-15%	/	-1%	-2%
Cc1nc(N2C(=O)C(=O)/C(=C(/O)c3ccccc3)C2c2ccco2)sc1C (stereo not given)	-11%	-7	-7%	16	6%	-2%
CC(NCc1ccc2c(c1)OCO2)C(=O)N1CCc2ccccc21 (stereo not given)	-11%	-2	-10%	1	-4%	-2%
O=C(Nc1ccncc1)c1ccc2c(c1)C(=O)N(CC1CCCO1)C2=O (stereo not given)	16%	/	-17%	-4	5.6µM*	3%
CC(C)CCN1CN(S(=O)(=O)c2cccs2)c2nc3ccccc3nc21	2%	-6	-7%	10	28µM*	-1%
